This note sets out measurements from PubChem BioAssay (NCI).

Holding throughout (test): NCI-60 one-dose screen, 48 h (100 = growth as untreated, 0 = no growth, -100 = all killed)
What all share (conditions): 10 µM unless noted

In assay [1] the test system is SK-MEL-2 melanoma.
For assay [2], the system named is EKVX NSCLC.
Assay [3] relates to SN12C renal.
Assay [4] concerns UO-31 renal.
The test system of assay [5] is TK-10 renal.
The subject of assay [6] is ACHN renal.
Assay [7] relates to CAKI-1 renal.
The subject of assay [8] is A498 renal.
The test system of assay [9] is CCRF-CEM leukemia.
In assay [10] the test system is MOLT-4 leukemia.

The panel holds about 83,000 compounds, 20% with a hit somewhere; the sample as a whole holds those more often.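 48-hour exposure, single concentration, 96-well plates; percent growth endpoint where 0 means no net growth. Active: below 10.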 A number with no mark means an inactive call. Activity calls are given as the source filed them.

Regarding `CCn1cc(CNc2ccc(C(=O)Nc3cc4cc(OC)c(OC)cc4c(C)n3)cc2)c(C)n1`, the growth in assay [1] is 11.5%; in assay [2], 59.7%; in assay [3] it was 67%; in assay [4] it was 22.4%; in assay [5], 49%; in assay [6] it was 36.1%. Moreover, the growth was 30.1% in [7], 93.6% in assay [8], 11.8% in assay [9] and 9.9% (active) in assay [10].

With `COc1cc2c(c(OC)c1OC)C(=O)N[C@@H]1[C@@H](O)[C@@H](O)[C@H](O)C[C@@H]21`, the growth in [1] was 117%; in assay [2], 103%; in assay [3], 104%; in assay [4], 87.1%; in assay [5], 98.5%; in assay [6], 99.7%. Besides, the growth in assay [7] is 94.1%; in assay [8] it was 112%; in [9] it was 104%; in [10] it was 104%.

Take `Fc1ccc(CNc2c3ccccc3nc3ccccc23)cc1`: the growth in [1] is 43.8%; in assay [2], 35.6%; in assay [3], 25.7%; in [4] it was 13.5%; in assay [5] it was 30.2%; in assay [6] it was 12.5%. In addition, the growth in assay [7] was 25.5%; in assay [8], -1.77% (active); in [9], 26%; in assay [10] it was 8.68% (active).

With `CN(C)c1ccc(C(=NO)c2ccc(N(C)C)cc2)cc1`, the growth in [1] was -23% (active); in [2], 50.8%; in [3], 45.5%; in assay [4], 67.1%; in [5], 56.6%; in assay [6], 50.9%. Further, the growth was 24.1% in assay [7], 31.3% in assay [8], 38.3% in [9] and 31.7% in assay [10].

For the compound `COc1cc2c(c(OC)c1OC)C(=O)CC(c1cccc(NC(=O)c3ccccc3Br)c1)O2` (stereo not given), the growth in assay [1] is 75.8%; in assay [2] it was 102%; in [3], 91.5%; in assay [4], 77.3%; in [5], 97.1%; in assay [6] it was 93%. In addition, the growth is 109% in assay [7], 75.9% in assay [8], 73.1% in [9] and 69.6% in [10].

`CCNc1nc(-c2ccc(F)cc2)c(C#N)c(=O)n1C`: the growth in assay [1] was 77.8%; in [2], 29.1%; in [3] it was 69.1%; in [4] it was 41.2%; in assay [5], 34%; in [6], 52.5%. The growth in assay [7] is 53.3%; in assay [8], -9.07% (active); in assay [9], 85.9%; in assay [10], 71.6%.

For the compound `Nc1ncnc2c1c(-c1ccc(Oc3ccccc3)cc1)nn2CC1SSCC1O` (stereo not given), the growth is 56.8% in [1]; 4.11% (active) in [2]; 49.1% in assay [3]; -3.62% (active) in assay [4]; 8.91% (active) in assay [5]; 25.9% in assay [6]. For the same compound, the growth was 42.5% in assay [7], 27.8% in [8], 9.92% (active) in assay [9] and -33.3% (active) in assay [10].

For the compound `N=C(N)c1ccc(-c2ccc(-c3ccc(F)cc3)s2)s1`, the growth in assay [1] is 73.6%; in assay [2], 41.4%; in [3], -50% (active); in assay [4], -32.6% (active); in assay [5], 28.5%; in assay [6] it was -73.7% (active). In addition, the growth in [7] is 0.453% (active); in assay [8] it was 58.9%; in assay [9], -33.6% (active); in [10] it was -44.2% (active).

For `COc1ccc(Cn2cc(C(=O)N=Nc3c(O)[nH]c4c(Cl)cccc34)nn2)cc1`, the growth in assay [1] is 93.2%; in assay [2] it was 102%; in assay [3] it was 95.8%; in [4], 93.5%; in assay [5] it was 106%; in assay [6], 111%. In addition, the growth in [7] is 94.4%; in assay [8], 93.8%; in assay [9] it was 106%; in assay [10], 84.8%.

With `N#Cc1c(-c2ccccc2)cc(-c2ccccc2)n(CCCC(=O)NO)c1=O`, the growth in assay [1] was 34.1%; in assay [2], 27.1%; in [3], 25.8%; in assay [4], -24.8% (active); in [5], 34.3%; in [6], 8.48% (active). Moreover, the growth is 10.6% in [7], -6.11% (active) in assay [8], 10.9% in assay [9] and 14.1% in [10].

Regarding `Cc1c2cc[nH]c(=O)c2c(C)c2c1[nH]c1ccc(OC(=O)c3ccccc3)cc12`, the growth in assay [1] was 23.7%; in assay [2] it was 19.7%; in assay [3], 32.3%; in [4], 12.9%; in [5] it was 34%; in assay [6], -9.28% (active). In addition, the growth is 29.1% in assay [7], 61.2% in assay [8], 29.4% in [9] and 6.99% (active) in [10].

As for `O=C(/C=C/C12c3ccccc3C(c3ccccc31)C1C(=O)NC(=O)C12)c1ccc(F)cc1` (stereo not given), the growth in [1] is -52.2% (active); in [2], 19.1%; in assay [3], 11.2%; in [4], 15.8%; in [5], 16.8%; in assay [6], 4.11% (active). Further, the growth was 16.7% in assay [7], -6.86% (active) in [8], -0.929% (active) in assay [9] and 2.98% (active) in assay [10].
